Assay results: PubChem BioAssay AID504329 (Southern Research Specialized Biocontainment Screening …, 2011)
Several values for one entry are separate records, joined by “and”; a condition that tells them apart may be missing. Equal values may be shown once. Out of some 340,000 compounds screened, about 1,000 (0.29%) were called active. No stated cut-off is given here; in the data, inconclusive means inhibition above about 27% without an active follow-up result; inactive means below that. These entries were drawn from the full list. Entries with a potency or affinity are not part of this list.

Test: H1N1 influenza NS1A inhibitors, functional cell based assay (AID 504329)
Conditions: percent inhibition, at 12.5 µM, active compounds read high

| SMILES | inhibition |
| --- | --- |
| Cn1nnnc1SCC(=O)N1CCc2ccccc21 | -9.92% (inactive) |
| O=C1/C(=C/c2ccncc2)N2CCC1CC2 | -8.83% (inactive) |
| CC(C)CC(=O)Nc1nnc(SCC(=O)NCC2CCCO2)s1 (configuration not stated) | -4.89% (inactive) |
| CCc1nnc(NS(=O)(=O)c2ccc(N/C=C\C(=O)c3ccc(C)cc3)cc2)s1 | 2.79% (inactive) |
| COC(=O)c1ccccc1NC(=O)CSc1ncccn1 | -13.4% (inactive) |
| CC(=O)c1ccc(Nc2nc(C)cc(C)n2)cc1 | 0.38% (inactive) |
| Cc1cc(C)nc(NN2C(=O)C=CC2=O)n1 | 0.34% (inactive) |
| Cn1c(SCC(=O)Nc2nccs2)nnc1-c1ccncc1 | 2.71% (inactive) |
| CCOC(=O)C(C)Oc1cccc2c(=O)n(CC(=O)NCCc3ccccc3)ccc12 (configuration not stated) | 0.03% (inactive) |
| CC(C)C(OC(=O)c1cccs1)C(=O)NCc1ccc2c(c1)OCO2 (configuration not stated) | -1.71% (inactive) |
| Cc1cccc(NC(=O)c2ccc3nccnc3c2)c1C | 0.36% (inactive) |
| COc1cc(NC(=O)c2ccccc2F)c(OC)cc1NC(=O)CN1CCCCC1 | -0.03% (inactive) |
| N/C(=N\OC(=O)Cc1ccccc1[N+](=O)[O-])c1ccccn1 | -3.44% (inactive) |
| N/C(=N\OC(=O)Cc1ccccc1)c1ccccn1 | -5.24% (inactive) |
| Cc1c(OC(C)C(=O)NCC(O)c2ccccc2)ccc2c3c(c(=O)oc12)CCC3 (configuration not stated) | 3.79% (inactive) |
| CNC(=O)c1c(NC(=O)c2ccc(S(=O)(=O)N3CCCCC3C)cc2)sc2c1CCN(C)C2 (configuration not stated) | -4.17% (inactive) |
| CCc1ccc(Nc2n[n+](-c3ccccc3)c(-c3cccc(Cl)c3Cl)s2)cc1 | -1.96% (inactive) |
| CCc1ccc(Nc2n[n+](-c3ccccc3)c(-c3cccc(C)c3)s2)cc1 | -15% (inactive) |
| Fc1ccc(-[n+]2nc(Nc3ccccc3)sc2-c2c3ccccc3cc3ccccc23)cc1 | 10.5% (inactive) |
| Fc1ccc(-[n+]2nc(Nc3ccccc3)sc2-c2cccc(Cl)c2Cl)cc1 | 1.31% (inactive) |
| COc1ccc(S(=O)(=O)CCC(=O)N2CC(=O)N(CCc3ccccc3)C(=O)C2)cc1 | -13.4% (inactive) |
| CSc1ncc(/C=C2/C(=O)NC(=O)N(C)C2=O)cn1 | 6.14% (inactive) |
| CC1Cc2ccccc2N1C(=O)c1ccc2c(c1)OCO2 (configuration not stated) | -9.71% (inactive) |

| SMILES | inhibition |
| --- | --- |
| CCCOc1cccc(OCC(=O)Nc2nc3ccccc3[nH]2)c1 | -2.2% (inactive) |
| CN(C)c1ccc(/C=C2\CCC/C(=C\c3ccccc3)C2=O)cc1 | -5.05% (inactive) |
| CC(C)/C=C1\CC/C(=C\c2ccc(N(C)C)cc2)C1=O | -9.13% (inactive) |
| O=C1C(=O)N(CCCn2ccnc2)C(c2ccc(Cl)cc2)/C1=C(\O)c1ccc2c(c1)OCCO2 (configuration not stated) | 4.67% (inactive) |
| Cc1ccc(SCC(=O)NCCc2ccccc2)cc1 | 4.08% (inactive) |
| O=C(Nc1ccc2c(c1)OCO2)C1COc2ccccc2O1 (configuration not stated) | -3.64% (inactive) |
| O=C(Nc1cc([N+](=O)[O-])c2[nH]c(=O)c3ccccc3c2c1)C(F)(F)F | 1.69% (inactive) |
| c1ccc(CN2CCC(CNc3ncnc4ccccc34)C2)cc1 (configuration not stated) | -2.71% (inactive) |
| O=C(CC1CC2CCC1C2)Nc1nc(-c2ccccn2)cs1 (configuration not stated) | -17.9% (inactive) |
| CC1(c2ccccc2)NC(=O)N(CC(=O)Nc2nc(-c3ccccn3)cs2)C1=O (configuration not stated) | 17.7% (inactive) |
| O=C(Nc1nc(-c2ccccn2)cs1)C1CCCC1 | -0.49% (inactive) |
| O=C(CN1C(=O)CCC1=O)Nc1nc(-c2cccs2)cs1 | -13.6% (inactive) |
| O=C(CN1C(=O)C2CCCCC2C1=O)Nc1nc(-c2ccc(F)cc2)cs1 (configuration not stated) | -0.75% (inactive) |
| O=C(CCN1C(=O)C2CCCCC2C1=O)Nc1nc(-c2ccccc2)cs1 (configuration not stated) | 12.8% (inactive) |
| O=C(CN1C(=O)CCC1=O)Nc1nc(-c2ccc3ccccc3c2)cs1 | -4.5% (inactive) |
| O=C(Nc1nc(-c2ccccn2)cs1)C1CC1 | 15.6% (inactive) |
| N#Cc1cc(-c2cccc(Cl)c2)c[nH]c1=O | 3.18% (inactive) |
| Cc1ccc(C(=O)Nc2cccc(C(=O)NCc3ccco3)c2)cc1 | 0.66% (inactive) |
| COc1ccc(C(=O)NCCSCc2cccc(Cl)c2)cc1OC | -9.42% (inactive) |
| O=C(CCN1CCN(c2ccc(F)cc2)CC1)Nc1ccc(F)cc1 | 8.96% (inactive) |
| CC(C)(C)c1cc(C(=O)N2CCc3ccccc32)ccn1 | -21.7% (inactive) |
| CC(=O)Nc1sc(C)c(C)c1C(=O)OCC(=O)NC(C)c1ccccc1 (configuration not stated) | -5.54% (inactive) |
| Cc1ccc(S(=O)(=O)Nc2nc3ccccc3nc2NCC2CCCO2)cc1C (configuration not stated) | -0.91% (inactive) |

| SMILES | inhibition |
| --- | --- |
| O=C1CC(c2ccc(O)cc2)Oc2cc(O)ccc21 (configuration not stated) | -6.8% (inactive) |
| O=C(COc1ccccc1)N[C@@H]1c2ccccc2CC[C@H]1OCc1ccccc1 | -3.28% (inactive) |
| COc1cc(OC)c2c(-c3ccccc3)cc(=O)oc2c1C(CCN1CCCC(C)C1)c1ccc2c(c1)OCO2 (configuration not stated) | 17.6% (inactive) |
| CCN(CC)CCC(c1cc(OC)c(OC)c(OC)c1)c1c(OC)cc(OC)c2c(-c3ccccc3)cc(=O)oc12 (configuration not stated) | -1.61% (inactive) |
| CCN(CC)CCC(c1ccc2c(c1)OCO2)c1c(OC)cc(OC)c2c(-c3ccccc3)cc(=O)oc12 (configuration not stated) | 15.2% (inactive) |
| COc1cc(OC)c2c(-c3ccccc3)cc(=O)oc2c1C(CCN1CCOCC1)c1ccc(N(C)C)cc1 (configuration not stated) | 9.77% (inactive) |
| COc1ccc(C(CCN2CCCCC2)c2c(OC)cc(OC)c3c(-c4ccccc4)cc(=O)oc23)cc1 (configuration not stated) | 3.17% (inactive) |
| COc1ccc(C(CCN2CCCC(C)C2)c2c(OC)cc(OC)c3c(-c4ccccc4)cc(=O)oc23)cc1 (configuration not stated) | 10.3% (inactive) |
| O=C(NCCc1ccccn1)c1ccc(NS(=O)(=O)c2ccc(F)cc2)cc1 | -1.36% (inactive) |
| COc1cccc(OCC(=O)NNC(=O)c2ccc3ccccc3c2O)c1 | 3.46% (inactive) |
| CS(=O)(=O)N1N=C(c2ccco2)CC1c1ccco1 (configuration not stated) | 0.65% (inactive) |
| CC(NC(=O)CN(c1cccc(C(F)(F)F)c1)S(=O)(=O)c1ccc(Cl)c([N+](=O)[O-])c1)c1ccccc1 (configuration not stated) | -1.19% (inactive) |
| N#Cc1ccc(C(=O)Nc2cccc3ccccc23)c(F)c1 | 4.06% (inactive) |
| CN1C(N)=NC(=O)/C1=C/c1ccc(OC(F)(F)F)cc1 | -2.53% (inactive) |
| CCOC(=O)c1ccccc1NC(=O)CN(c1ccccc1OCC)S(C)(=O)=O | 0.08% (inactive) |
| Cc1ccc(NC(=O)C2CCN(S(=O)(=O)c3ccc(C(C)(C)C)cc3)CC2)cc1S(=O)(=O)N1CCOCC1 | -3.38% (inactive) |
| CCCN(CCC)S(=O)(=O)c1ccc(NS(C)(=O)=O)cc1 | -0.06% (inactive) |
| Cc1ccccc1NC1=C/C(=N\S(=O)(=O)c2ccc(C(=O)O)cc2)c2ccccc2C1=O | 4.65% (inactive) |
| COC(=O)c1cccc(NS(=O)(=O)c2cccs2)c1C | 1.41% (inactive) |
| COC(=O)c1cc(NS(=O)(=O)c2cccs2)cc(NS(=O)(=O)c2cccs2)c1 | -13.7% (inactive) |
| COC(=O)c1ccccc1NC(=O)c1cccs1 | 11.6% (inactive) |
| O=C(O)c1ccc(S(=O)(=O)/N=C2\C=C(Nc3ccccc3F)C(=O)c3ccccc32)cc1 | 14.7% (inactive) |
| Cc1ccc(Cl)cc1NC1=C/C(=N\S(=O)(=O)c2cccs2)c2ccccc2C1=O | 17.4% (inactive) and 16.6% (inactive) |

| SMILES | inhibition |
| --- | --- |
| COc1ccccc1S(=O)(=O)Cc1ccc(C(=O)N2CCN(c3ccc(C)cc3)C(C)C2)o1 (configuration not stated) | 9.7% (inactive) |
| COC(=O)c1ccc2c(c1O)C(=O)c1ccccc1C2=O | 4.41% (inactive) |
| CC(C)COC(=O)c1ccccc1C(=O)OCC(C)C | 2.41% (inactive) |
| CCN(CC)c1ccc(O)c(C=Nc2ccc(C)c(C)c2)c1 | -19.5% (inactive) |
| COc1ccc2c(O)c(-c3c(C)cc(C)cc3C)c(=O)[nH]c2c1 | 10.4% (inactive) |
| COc1ccc(/C=C(/NC(=O)c2ccco2)C(=O)Nc2ccc(C(=O)O)cc2)cc1 | -7.59% (inactive) |
| O=C(O)c1ccc(N2CCc3ccccc32)c([N+](=O)[O-])c1 | 4.7% (inactive) |
| COC(CNC(=O)c1ccc(N2CCc3ccccc32)c([N+](=O)[O-])c1)OC | 10.7% (inactive) |
| COCC(COS(N)(=O)=O)C(C)C (configuration not stated) | 9.46% (inactive) |
| CCc1nc(N2CCN(C(=O)c3ccccc3)CC2)c2c3c(sc2n1)CCCC3 | 2.27% (inactive) |
| Cc1c2ccccc2cc[n+]1CCCS(=O)(=O)[O-] | 5.16% (inactive) |
| CCOc1ccc(C(=O)Nc2ncn[nH]2)cc1 | -3.3% (inactive) |
| CCC(CO)Oc1cc(NCc2ccccc2)c2ncn(C(C)C)c2c1 (configuration not stated) | 3.05% (inactive) |
| COc1cc(NCc2ccccc2)c2ncn(C(C)C)c2c1 | 0.83% (inactive) |
| Cc1ccc2c(c1)c(N=Nc1cccc(C(=O)O)c1)c(O)n2C | -0.45% (inactive) |
| CC(=O)Nc1nonc1NC(=O)COc1ccccc1 | -0.08% (inactive) |
| CCC(C)[C@H](NC(=O)[C@@H]1Cc2c([nH]c3ccccc23)C2c3ccccc3C(=O)N21)C(=O)NCC1CCCO1 (some centres not stated) | 0.06% (inactive) |
| C=CCOC(=O)C1=C(C)Nc2nc3ccccc3n2C1c1ccncc1 (configuration not stated) | -21.4% (inactive) |
| Cc1cccc(/C=N/NC(=O)CN2CCCCCCC2)c1 | 5.95% (inactive) |
| Cc1ccc2cc(/C=N/NC(=O)CN3CCCCC3)c(Cl)nc2c1 | 1.44% (inactive) |
| O=C(CN1CCCc2ccccc21)N/N=C/c1c(O)ccc2ccccc12 | -3.7% (inactive) |
| O=C(CN1CCOCC1)N/N=C/c1c(O)ccc2ccccc12 | 14.4% (inactive) |
| COc1cc2oc3ccccc3c2cc1N(CC(=O)N(C)C)S(=O)(=O)c1ccc(C)cc1 | 1.98% (inactive) |
